53 compounds from PubChem BioAssay AID463173 (ICCB-Longwood Screening Facility, Harvard Medical School, 2010) can be followed below.

Screen size: about 52,000 compounds; about 1,700 (3.3%) were called active. This excerpt belongs to a sample that is enriched for actives. Values without a mark were called inactive. No stated cut-off is given here; in the data, active means survival mostly below about 52% (no sharp cut-off); inactive means mostly above about 56%.

The test deals with Wild type. Description: S. aureus survival, RN4220 and DeltatarO strains – OD600, teichoic acid synthesis inhibitors, primary screen (AID 463173). Conditions: S. aureus RN4220 wild type/DeltatarO growth, OD600, 18 h, active compounds read low, screened at 18.75 µg/mL (by protocol).
In the case of `O=C(CC1(O)C(=O)N(Cc2ccccc2)c2ccc(Br)cc21)c1ccccc1` (stereo not drawn), the survival is 30%.
The figure for `CCCCNc1nc2c(c(=O)n(Cc3ccccc3)c(=O)n2C)n1C` is 67%; for `Cc1ccc(C)c(NC(=O)CCOc2ccccc2)c1` it is 94%; for `COc1cccc(C(=O)N2CC(C)OC(C)C2)c1` (stereo not drawn) it is 107%.
The figure for `Cc1ccc(-c2nc(-c3cc4cccc(OCc5cccc(C)c5)c4oc3=O)no2)cc1` is 71%.
The figure for `OCCNc1nc(-c2cccnc2)nc2ccccc12` is 119%; for `CC(C)CSc1nnc(-c2ccccc2)c(-c2ccccc2)n1` it is -4% (active).
Consider `Cc1ccc2oc3c(c(=O)c2c1)C(c1ccccc1F)N(CCCN1CCOCC1)C3=O` (stereo not drawn), for which the survival was 71%.
Consider `COc1ccccc1C(=O)Nc1ccc(C(=O)OCc2cc(=O)n3ccsc3n2)cc1`, for which the survival is 72%.
In the case of `CNC(=O)C1CCC(Cn2c(=O)c3sccc3n(CC(=O)NCc3ccc(F)cc3)c2=O)CC1` (stereo not drawn) it was 45%; in that of `COc1ccccc1NC(=O)C1CCN(C(=O)c2ccccc2)CC1`, 94%; in that of `COC(=O)c1c(C)oc2ccc(N(C(=O)c3ccncc3)S(=O)(=O)c3cc(C)c(C)cc3C)cc12`, 77%.
The figure for `O=C(CN1CCC(NC(=O)C2CCCCC2)CC1)Nc1cccc(F)c1` is 111%.
On to `Cc1ccc(Cl)cc1-n1ncc2c(NCc3ccc(F)cc3)ncnc21`, for which the survival was 73%.
In the case of `Cc1ccc(NC(=O)c2oc3ccc(S(=O)(=O)N4CCC5(CC4)OCCO5)cc3c2C)c(C)c1` it was 143%.
In the case of `Cc1cc(C)cc(N2CC(c3nc(-c4cccc(Cl)c4)no3)CC2=O)c1` (stereo not drawn) it was 32%; in that of `Cc1ccc(OCC(=O)Nc2cccc(OCc3cc(=O)n4cccc(C)c4n3)c2)cc1C`, 124%; in that of `CCN(CC)c1nc(-c2ccccc2)nc2ccccc12`, 108%.
Consider `Cc1cccc(-n2c(SCC(=O)Nc3ccccc3Cl)nc3n[nH]c(C)c3c2=N)c1`, for which the survival was 72%.
The figure for `CCOc1ccccc1NC(=O)Cn1nnc(C(=O)NCc2ccc(F)cc2)c1N` is 101%.
In the case of `COc1cccc(Nc2sc(C(=O)c3ccc(Cl)cc3)c(N)c2C(=O)NCc2ccc(C)cc2)c1` it was 76%; in that of `CCCCc1nn2c(=O)cc(COC(=O)C3CCCCC3)nc2s1`, 70%; in that of `Cc1cc(C)cc(OCC(=O)Nc2ccc(-c3nc4ccccc4s3)cc2)c1`, 88%.
The figure for `Cc1ccc(-c2nnn3c2nc(NC2CCC(C)CC2)c2ccccc23)cc1` (stereo not drawn) is 4% (active).
On to `Cc1ccc(COC(=O)c2[nH]c3c(c2C)C(=O)CC(c2ccc(Cl)cc2)C3)cc1` (stereo not drawn), for which the survival was 84%.
Take `CCOC(=O)N1CCC(NC(=O)c2c(C)nn(-c3cccc(C)c3)c2-n2cccc2)CC1`: the survival was 85%.
The figure for `OCc1nc2ccccc2n1Cc1ccccc1Cl` is 111%; for `Cc1ccc(NC(=O)c2cc(C)nc3c2c(C)nn3-c2cccc(Cl)c2C)c(C)c1` it is -6% (active); for `Cc1ccc(C(=O)NC(C)C)cc1C` it is 110%.
In the case of `CCN(CCCNC(=O)CN1N=C(c2ccc(C)cc2)CCC1=O)c1ccccc1` it was -2% (active).
In the case of `COc1cccc(CNC(=O)c2ccc3nc(-c4ccccc4)c(-c4ccccc4)nc3c2)c1OC` it was 71%; in that of `Fc1ccc(NCc2ccccc2-c2nnc(-c3ccccc3Cl)o2)cc1`, 89%.
In the case of `COc1cccc(NC(=O)CSc2nc3c([nH]c4ccccc43)c(=O)n2-c2ccccc2)c1`, the survival is 67%.
As to `CCOc1ccc(C(=O)Nc2ccc(C(=O)OCc3cc(=O)n4c(C)csc4n3)cc2)cc1`, the survival is 85%.
In the case of `CC(C)N(Cc1nc(-c2ccc(Cl)cc2)no1)C(=O)c1ccc(C(C)(C)C)cc1`, the survival was 0% (active).
In the case of `CCCc1ccc(OC(C)C(=O)Nc2sc3c(c2C(=O)OC)CCCCC3)cc1` (stereo not drawn) it was -2% (active).
In the case of `COc1ccc(-n2c(SC)nc3sc4c(c3c2=O)CCN(C(C)=O)C4)cc1` it was 126%.
In the case of `COc1ccccc1NC(=O)c1ccc(COc2ccc(C)c(C)c2)o1` it was 0% (active); in that of `Cc1cc(C)c(NC(=O)c2sc3nc(C)cc(C)c3c2N)c(C)c1`, 73%; in that of `CCOc1cccc(CC(=O)N2CCc3c([nH]c4ccccc34)C2c2ccccc2)c1OCC` (stereo not drawn), 81%.
For `CCCn1c(COc2cccc(C)c2)nc2ccccc21`, the survival is 25% (active).
In the case of `Cc1cccc(NC(=O)c2cc3c(=O)n(Cc4cccnc4)ccc3nc2C)c1` it was -3% (active); in that of `O=C(Nc1ccc2nc(SCC(=O)N3CCCC3)sc2c1)c1ccc(F)cc1`, 87%; in that of `COc1ccccc1C(=O)NCCn1cc(SCc2ccccc2Cl)c2ccccc21`, 28%.
In the case of `Cc1ccc(-c2nc(CS(=O)CC(=O)N3CCN(c4ccccc4)CC3)c(C)o2)cc1` (stereo not drawn) it was 88%; in that of `Cc1ccc2nc3c(c(Nc4ccc(C)c(C)c4)c2c1)CCC3`, 39%.
For `Cc1ccc(S(=O)(=O)c2nc(-c3ccccc3F)oc2N2CCCCC2)cc1`, the survival was 17% (active).
In the case of `Cc1cc(C)c2nc(N(Cc3cccnc3)C(=O)c3ccc(S(=O)(=O)N(C)C)cc3)sc2c1` it was 57%; in that of `CN1CCN(C(=O)/C=C\C(=O)O)CC1`, 122%.
In the case of `O=C(NCc1ccc(F)cc1)c1c2c(nc3ccccc13)C(=O)N(C1CCCCC1)C2` it was 99%; in that of `CN(C(=O)Nc1cn(C)c(=O)c2ccccc12)c1ccccc1`, -6% (active); in that of `COc1cccc(NC(=O)C2CCN(S(=O)(=O)c3ccc4[nH]c5c(c4c3)CCCCC5)CC2)c1`, 84%.
The figure for `O=C(NCc1ccccc1)c1nc[nH]c1C(=O)NCc1ccccc1` is 123%.
